CHX counter = affects cycloheximide protein synthesis inhibition readout, counter-screen | cell reporter, cycloheximide protein synthesis inhibition counterscreen | AID 2314 | max response, % | 12% of 300,000 active; in the data active = max response mostly above about 13%, no sharp cut-off; inactive = mostly below about 14%; also: read at 38.3 µM for the half of the compounds with a filed dose; 0% is about no effect
TbPYK inhibitor = inhibitors of Trypanosoma brucei pyruvate kinase. Q57TT1. TbPYK enzyme, Kinase-Glo Plus ATP luminescence, 45 min. Potency, µM (series often up to 76.8 µM), inactives show at the highest dose activity, negative = inhibition, hits mostly inhibitors. 0.12% of 410,000 active. AID 624173; also: potency is read from the fitted curve at half-maximal effect; % is scaled to controls: 0 for no effect and ±100 for the full control effect; nearly all actives have a fitted effect of over 50% in size
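ADP (130 uM final) triggers the TbPYK reaction after compound addition; incubation is 45 min at room temperature. Kinase-Glo Plus is then added and luminescence imaged. Normalized data are fitted to concentration-effect curves.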
Sm TGR inh = inhibitors of Schistosoma mansoni thioredoxin glutathione reductase; Q962Y6; Potency, µM (titrated, usually from 114 µM), for inactives: top-dose activity change, negative = inhibition, most hits filed as inhibitors; 3% of 360,000 active; purified TGR, DTNB reduction, TNB absorbance 405 nm; AID 485364; also: potency is read from the fitted curve at half-maximal effect; % is scaled to controls: 0 for no effect and ±100 for the full control effect; nearly all actives have a fitted effect of over 60% in size
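TGR 20 nM + NADPH 100 uM (dispensed conc.), cpd preinc 15 min RT; start with NADPH (500 uM addition) then DTNB (15 mM addition). Kinetic TNB absorbance, 405 nm filter. Four-parameter Hill fit across titration.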
Shiga toxin inh = inhibitors of Shiga toxin in Vero cells; 9.2% of 290,000 active; inhibition, % at 38.7 µM; Vero cells, Shiga toxin protein synthesis inhibition reporter; AID 2315; in the data active = inhibition mostly above about 28%, no sharp cut-off; inactive = mostly below about 43%; also: 0% is about no effect
LmPK inh = LmPK (Leishmania mexicana) enzyme inhibition; Q27686; purified LmPK, Kinase-Glo ATP luminescence, 1 h; Potency, µM (series often up to 57.5 µM), without a hit: at the highest dose activity change, negative = inhibition, usual class: inhibitors; 0.37% of 290,000 active; AID 1721; also: potency is read from the fitted curve at half-maximal effect; % is scaled to controls: 0 for no effect and ±100 for the full control effect
Target sequence (Q27686 whole entry, looked up): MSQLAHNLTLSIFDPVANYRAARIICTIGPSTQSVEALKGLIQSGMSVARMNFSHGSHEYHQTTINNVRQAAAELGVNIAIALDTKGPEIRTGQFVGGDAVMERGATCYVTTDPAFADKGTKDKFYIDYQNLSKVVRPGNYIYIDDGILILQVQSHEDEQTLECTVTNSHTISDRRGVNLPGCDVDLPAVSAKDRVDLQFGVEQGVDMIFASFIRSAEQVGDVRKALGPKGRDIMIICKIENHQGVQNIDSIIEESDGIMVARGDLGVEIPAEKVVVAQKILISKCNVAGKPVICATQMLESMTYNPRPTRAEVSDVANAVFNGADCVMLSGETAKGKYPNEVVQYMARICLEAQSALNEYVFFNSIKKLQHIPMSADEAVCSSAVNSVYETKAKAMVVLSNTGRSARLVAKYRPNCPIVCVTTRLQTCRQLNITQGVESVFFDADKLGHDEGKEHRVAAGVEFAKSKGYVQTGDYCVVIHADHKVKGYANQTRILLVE
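Screened at intermediate enzyme activity to detect both inhibitors and activators: LmPK at 0.1 nM, with a 0.5 nM enzyme column as activation reference. PEP 0.5 mM, ADP 0.1 mM; ATP detected by luminescence after 1 h.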
FBPA Giardia inh = blocks Giardia fructose-bisphosphate aldolase activity; Potency, µM (highest dose often 59.6 µM), for inactives: at the top dose activity, negative = inhibition, hits mostly inhibitors; AID 2451; A8B2U2; purified Giardia FBPA; 0.71% of 290,000 active; also: potency is read from the fitted curve at half-maximal effect; % is scaled to controls: 0 for no effect and ±100 for the full control effect; nearly all actives have a fitted effect of over 55% in size
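40 nM FBPA preincubated 10 min at RT with compound (up to 57.5 uM final), then substrate plus GAPDH/TPI/NAD/arsenate coupling and diaphorase/resazurin added. Fluorescence read after 20 min at RT, 525/598 nm.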
* hit, by the source's call; i = inactive; ? = inconclusive; / = no result given; [ ] = dose if it differs, or a comment. The sample as a whole holds a higher share of hits than the screen did. Unless noted, calls follow the shape of the dose curve; as a rule, active = well fitted curve in the direction sought with a large enough effect; inconclusive = small, poorly fitted or top-dose-only effect, or another doubt; inactive = no such curve, though single readings can be large; an effect the other way counts as inactive or inconclusive.

SMILES | CHX counter | TbPYK inhibitor | Sm TGR inh | Shiga toxin inh | LmPK inh | FBPA Giardia inh
O=c1cc(-c2cccc(F)c2)[nH]c2cc(F)ccc12 | -5.3 | / | / | i | / | -1.2%[89.2 µM]
COc1ccccc1NC(=O)CSc1oc(-c2cccs2)nc1S(=O)(=O)c1ccccc1 | / | 0.8% | 0.5% | / | / | /
CC(C)(C)c1cc(NC(=O)Nc2ccc(Cl)cc2Cl)no1 | 19.0* | -2.2% | 4.1% | 77.8* | 3.4% | -14.1%
CCCCC(=O)NC(=S)Nc1cccc(C(=O)O)c1 | 9.2 | 14.1% | 0.0% | 60.4* | -0.2% | 3.3%
Cc1ccc2nc(NC(=O)c3ccc(OCC4CCCO4)cc3)sc2c1 (stereo not drawn) | 46.1* | 0.7% | 2.5% | 92.5* | 0.0% | 15.1%
Cc1ccc(S(=O)(=O)Nc2ccccc2F)cc1C(=O)OC(C)C(=O)N1CCOCC1 (stereo not drawn) | / | 4.5% | 0.8% | / | / | /
C/C(CC(=O)Nc1cccc(C(F)(F)F)c1)=N\NC(=O)C1CCCCC1 | 26.7* | -0.1% | / | 54.8 | 3.1% | -8.8%
CC(NC(=O)c1ccco1)c1nc(-c2ccc(C(C)(C)C)cc2)no1 (stereo not drawn) | 15.2 | -1.0% | 10.5% | 49.0* | -1.3% | -10.0%
COc1ccc(-c2nc(CCNC(=O)c3ccccc3)cs2)cc1OC | / | -1.9% | 4.9% | / | / | /
CCn1c(SCC(=O)Nc2nccs2)nnc1-c1ccc(S(=O)(=O)N2CCCCCC2)cc1 | -7.0 | -2.9% | 2.2% | -21.5 | 0.4% | 8.1%
CCC(Sc1nc2cc(OC)c(OC)cc2c(=O)n1Cc1ccc(Cl)cc1)C(=O)NCCOC (stereo not drawn) | / | -1.4% | 3.3% | / | / | /
Cc1cnc(C(=O)Nc2ccc(S(=O)(=O)N(C(C)C)C(C)C)cc2)cn1 | 1.7 | -9.9% | 5.2% | / | 7.8% | -9.0%
O=C(Nc1ccc2c(c1)nc1n2CCOC1)c1ccco1 | 32.5* | -15.1% | -27.1% | 72.6* | 0.7% | 0.2%
CCOC(=O)c1c(C)oc2c1c1c(c3ccccc32)OCN(Cc2cccnc2)C1 | 77.0* | -3.2% | 0.355µM* | 130.7* | 0.0% | 5µM*
Cn1c(C2CCCCC2)nc2ccccc21 | 16.2* | -10.7% | 6.2% | 47.1 | -5.2% | 9.1%
CCCSc1ncc(Cl)c(C(=O)Nc2nc3ccc(C)cc3s2)n1 | / | 1.9% | -2.2% | / | / | /
Cc1ccc2onc(CC(=O)Nc3ccc(C(C)C)cc3)c2c1 | / | 7.4% | 4.2% | / | / | /
COc1ccc(Cl)cc1C(=O)NCc1ccc2c(c1)OCO2 | 10.5 | -2.3% | -4.8% | 24.1 | -1.7% | -4.9%
O=C1COc2ccc(C(=O)COC(=O)c3cnc(Cl)c(Cl)c3)cc2N1 | -3.1 | 1.4% | -6.6% | -5.8 | 1.6% | 3.7%
CCC(=O)NC(=S)Nc1ccc(NC(=O)c2ccco2)cc1 | 29.2* | 2.9% | -29.8% | 58.8* | -0.9% | 4.5%
COc1ccccc1/C=C/C(=O)Nc1ccc2c(c1)OCCO2 | 56.2* | 4.3% | -2.1% | 99.1* | -4.6% | -24.1%
O=C(NN=Cc1ccc(OC(F)F)cc1)c1ccc(NS(=O)(=O)c2cccs2)cc1 | / | -6.6% | / | / | / | /
O=C(NC(=S)Nc1ccc2c(c1)C(=O)c1ccccc1C2=O)c1ccc(F)cc1 | 71.9* | / | -14.3% | 103.1* | -4.2% | -11.1%
Cc1cc(O)c(CN(C)C)c2c1C(=O)/C(=C/c1ccco1)O2 | -1.8 | -17.3% | 3.98µM* | -9.1 | -1.0% | -6.3%
O=C1CN(C(=O)c2ccc(S(=O)(=O)N3CCCCC3)cc2)C(c2ccc(F)cc2)c2cc(Br)ccc2N1 (stereo not drawn) | / | -1.6% | -27.1% | / | / | /
CC(C)Oc1ccc(C(=O)Nc2ccc(-c3nc4ccccc4s3)cc2)cc1 | / | 1.3% | 1.1% | / | / | /
CC(C)(C)c1ccc(/C=N/N2C(=O)CSC2=S)cc1 | 15.8* | -5.3% | -21.2% | 29.7 | 3.7% | -20.5%
